MITF inh – blocks human microphthalmia-associated transcription factor; AID 1259374; inhibition, % at 2.6 µM; AlphaScreen MITF homodimerization, bead proximity signal; actives 0.91% (n = 650,000); in the data active = inhibition above about 50%;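 note: 0% = vehicle wells with protein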
TEAD-YAP inh – TEAD-YAP interaction inhibition; HEK-TIYL cells, TEAD-Gal4/YAP UAS-luciferase luminescence; inhibition, % at 9.12 µM; actives 1.4% (n = 640,000); AID 1259422; in the data active = inhibition above about 32%;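 note: 0% = median of test compound wells and 100% = reference inhibitor wells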
GPR151 ag – activates the human receptor GPR151; actives 1% (n = 650,000); Q8TDV0; activation, % at 11.2 µM; PathHunter beta-arrestin GPR151 cells, luminescence; in the data active = activation above about 4.9%;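 note: 0% = median of compound wells and 100% = cells with positive control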
Target sequence (Q8TDV0 whole entry, looked up): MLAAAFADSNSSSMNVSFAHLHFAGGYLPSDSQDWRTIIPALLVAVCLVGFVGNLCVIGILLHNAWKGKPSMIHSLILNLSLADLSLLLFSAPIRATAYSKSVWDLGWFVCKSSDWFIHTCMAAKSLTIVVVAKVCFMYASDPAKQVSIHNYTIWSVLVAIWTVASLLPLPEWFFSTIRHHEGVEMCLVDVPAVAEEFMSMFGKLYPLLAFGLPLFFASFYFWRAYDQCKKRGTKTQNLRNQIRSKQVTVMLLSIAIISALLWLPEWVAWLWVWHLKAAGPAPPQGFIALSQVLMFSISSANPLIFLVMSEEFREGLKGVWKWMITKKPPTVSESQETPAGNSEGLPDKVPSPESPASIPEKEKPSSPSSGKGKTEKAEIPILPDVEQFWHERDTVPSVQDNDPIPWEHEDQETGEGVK
FBW7 act – activators of human E3 ligase FBW7; Q969H0; AlphaScreen FBW7–phospho-cyclin E peptide binding, activator screen; normalized activity (activation), % at 26.1 µM; actives 0.13% (n = 650,000); in the data active = normalized activity above about 1.9%;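 note: purified mutant Fbw7 with reduced substrate affinity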
Active calls of the source: *. This is a sample that favours compounds with a hit; in the whole collection about 3.4% have one here.

SMILES	MITF inh	TEAD-YAP inh	GPR151 ag	FBW7 act
COc1ccc(-n2ncc3c(N4CCN(c5ccc([N+](=O)[O-])cc5)CC4)ncnc32)cc1	-9	1	0	0
CC1(Cc2ccc(S(C)(=O)=O)cc2)C(=O)Nc2ccc(-c3cccnc3)cc21 (stereo not given)	45	19	0	1
CCOC(=O)c1cnc2c(OC)cccc2c1NCCCN(CC)CC	-6	83*	-1	0
OCc1ccc(-c2cnc3ccc(NCc4cccs4)nn23)cc1	-8	35*	-1	0
CC(C)(C)c1ccc(OCC(=O)c2ccc(O)cc2O)cc1	-6	96*	-3	0
CC(C)(C)NS(=O)(=O)c1cc(Br)cnc1N	-7	-3	0	0
COCCNc1ccc2ncc(-c3ccc(F)cc3)n2n1	-9	14	0	0
Cc1ccc(OCC(=O)N/N=C/c2cc([N+](=O)[O-])ccc2F)cc1	17	60*	-1	0
N#Cc1cc([N+](=O)[O-])ccc1NC(=O)COC(=O)/C=C/c1ccc2c(c1)OCO2	-1	-8	1	0
COc1ccc(S(=O)(=O)Nc2cc(C)ccc2OC)cc1	1	58*	0	0
COc1ccc(CCn2c(SCC(=O)N3CCN(c4ccccc4OC)CC3)nc3ccsc3c2=O)cc1OC	7	51*	-1	0
CC(NC(=O)c1nn2c(C(F)(F)F)cc(-c3ccc(Br)cc3)nc2c1Cl)c1ccccc1 (stereo not given)	1	-3	1	0
Cn1c(=O)[nH]c(=O)c2c1ncn2CC(=O)N=Nc1c(O)[nH]c2ccccc12	17	-4	0	0
Cc1ccc2c(c1)C(=O)C(=O)N2CCCl	0	60*	1	0
CCN=c1scc(-c2ccc(F)cc2)n1/N=C/c1ccccn1	12	-86	-1	0
COc1cc(C=O)cc(Cl)c1OC(=O)c1ccco1	19	3	0	0
CN(C)c1ccc(/C=N/NC(=O)c2ccn(C)n2)cc1	13	-13	-4	0
C/C(=N\NC(=O)c1nnn(-c2nonc2N)c1-c1ccccc1)c1ccccc1O	22	44*	-1	0
Cc1nc(SCC(=O)Nc2cc(C)on2)c2c(-c3cccs3)csc2n1	6	1	1	0
COc1ccccc1OCC(=O)NCC1CN(c2ccc(F)cc2)C(=O)O1 (stereo not given)	-9	8	0	0
COc1ccc(NC(=O)c2cnc(N3CCN(c4ccccn4)CC3)c3ccccc23)cc1OC	2	84*	2	0
CCNC(=O)COC(=O)c1cc(-c2ccco2)nc2ccccc12	48	3	0	0
CC[N+](CC)(CC)CCCNC(=O)c1c(O)c2c([nH]c1=O)CCCC2	-9	4	0	0
CC(C)(C)c1ccc(-c2noc(CCC(=O)NC3CCCC3)n2)cc1	8	64*	1	0
O=C(O)c1cc([N+](=O)[O-])ccc1C(=O)Nc1cccc(O)c1	4	12	-1	0
SMILES	MITF inh	TEAD-YAP inh	GPR151 ag	FBW7 act
CC(=O)c1c(C)nn(CC(O)COc2ccc(C(=O)c3ccc(Cl)cc3)cc2)c1C (stereo not given)	-23	40*	1	0
O=C(NCc1cccs1)C(=O)Nc1ccc(F)cc1F	-5	-86	-1	0
c1ccc(Nc2nc(NC3CC3)c3ncn(-c4ccsc4)c3n2)cc1	1	49*	-1	0
CC1C/C(=C/c2ccncc2)C(=O)/C(=C/c2ccncc2)C1 (stereo not given)	-3	94*	1	0
C=CCn1c(SCC(=O)Nc2ccc3c(c2)OCCO3)nnc1-c1cccs1	10	51*	0	0
CN1CCN(CCOCCOc2ccc(Cl)cc2)CC1	36	-1	0	0
CCCOc1ccc(C(O)(CC)C(CN2CCOCC2)c2ccccc2)cc1 (stereo not given)	-2	-3	2	0
C=C1C(c2ccc(C)cc2)=CCc2cc(C)cc(C)c21	11	54*	-5	0
O=S1(=O)c2cccc3cccc(c23)N1Cc1cccc(Cl)c1	8	-16	1	2.1*
c1ccc(Nc2nc(NCCN3CCOCC3)c3ncn(C4CCCCC4)c3n2)cc1	6	16	0	0
COCCCNC(=O)c1cnc(N2CCN(c3ccccc3OC)CC2)c2ccccc12	13	38*	-1	0
O=C(CCc1ccccc1)NC(=S)Nc1cccc(S(=O)(=O)N2CCCC2)c1	-7	47*	1	0
CCCC(=O)N1CCN(c2ccc(NC(=O)c3ccc(Br)o3)cc2)CC1	2	60*	-2	0
COc1ccccc1N1CCN(c2ncc(C(=O)N3CCN(C)CC3)c3ccccc23)CC1	8	35*	1	0
CC(C)c1cc(=O)[nH]c(-n2nc(C3CC3)cc2NC(=O)C(C)(C)C)n1	3	57*	1	-1
O=C(Cc1ccc(F)cc1)Nc1cccc(C(F)(F)F)c1	10	4	0	0
CC(C)c1ccc2nc(SCC(=O)Nc3nccs3)c(C#N)cc2c1	2	-14	-1	0
CC12CC3(C)CC(C)(C1)CC(C(=O)NC(=S)Nc1ccccc1)(C2)C3	3	-2	4	0
O=C(Cc1c(F)cccc1Cl)N1CCC(c2ccncc2)CC1	15	42*	0	0
COc1ccc(-n2cc(-c3ccccc3)c3c(N4CCN(c5ccc(C(C)=O)cc5)CC4)ncnc32)cc1	-7	-7	0	0
O=C(Nc1cccc2ccc(-n3cccc3)nc12)c1ccco1	-4	-5	-1	0
Cc1cc(C)c(N=C(Oc2ccccc2)c2ccccc2)c(C)c1	-6	-4	0	0
COc1cc(Nc2cc(N3CCN(c4ccccn4)CC3)ncn2)cc(OC)c1OC	-9	-13	-1	0
Cc1ccc2cc3c(nc2c1)OCC(=O)N(Cc1ccccc1)C3	3	48*	3	0
CCCCN1C(=O)c2cccc3c(NC(=O)c4ccc(C#N)cc4)ccc1c23	13	48*	-2	0
SMILES	MITF inh	TEAD-YAP inh	GPR151 ag	FBW7 act
CCN(CC)C(=O)CN(c1ccc(C(C)C)cc1)S(C)(=O)=O	9	8	0	0
CC(C)(C)c1ccc(-c2nc(-c3c(F)cccc3F)no2)cc1	-8	68*	1	0
O=c1[nH]c(=O)n(-c2ccc(Cl)cc2)c(O)c1C=Nc1ccc(Br)c2ccccc12	16	6	-1	0
CN(CCC#N)c1ccc(/C=C(\C#N)c2ccccn2)cc1	-1	49*	-4	0
CCN(Cc1ccccc1)S(=O)(=O)c1cc(C(=O)Nc2ccc(Br)cc2)ccc1F	-1	50*	1	0
COc1ccc(NC(=O)CC2C(=O)N(c3ccccc3)C(=S)N2CCCN2CCOCC2)cc1 (stereo not given)	10	-3	0	0
CC(=C\c1ccco1)/C=C1/SC(=S)N(CC(=O)O)C1=O	54*	-5	0	-1
COc1cc(C2Nc3ccc4ncccc4c3C3=C2C(=O)CCC3)ccc1OC(C)=O (stereo not given)	-3	52*	0	0
CCCNc1nc(NCCCN2CCCC2=O)nc2c1ncn2-c1ccccc1	3	42*	-2	0

Compound activity deposited in PubChem BioAssay by The Scripps Research Institute Molecular Screening Center.
